Experiments:
Conditions in all cases: concentration: 1 μM, replicates: in singlicate; n = 1
PAK6 = test system: PAK6
PAK7 = test system: PAK7
PCTK1 = test system: T1, PCTK1
T1 construct: gene CDK16

PCTK2 = test system: T2, PCTK2
T2 construct: gene CDK17

PCTK3 = test system: T3, PCTK3
T3 construct: gene CDK18

PDGFRA = test system: PDGFRA
PDGFRB = test system: PDGFRB
PDPK1 = test system: PDPK1
PFTAIRE2 = test system: PFTAIRE2
PFTK1 = test system: T4, PFTK1
T4 construct: gene CDK14
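Further: KINOMEscan kinase panel screen.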

| Compound | %Inh (PAK6) | %Inh (PAK7) | %Inh (PCTK1) | %Inh (PCTK2) | %Inh (PCTK3) | %Inh (PDGFRA) | %Inh (PDGFRB) | %Inh (PDPK1) | %Inh (PFTAIRE2) | %Inh (PFTK1) |
| --- | --- | --- | --- | --- | --- | --- | --- | --- | --- | --- |
| Fc1cc(Cl)ccc1Nc1ccnc2cc(-c3ccc(CN4CCCCC4)o3)ccc12 [GW560116] | 0% | 16% | 0% | 0% | 27% | 65% | 94.8% | 100% | 0% | 18% |
| Cc1ccc(NC(=O)Nc2cccc(Cl)c2)cc1-c1ccc(C(=O)Nc2ccncc2)cc1 [GSK1398468] | 0% | 1% | 0% | 0% | 0% | 43% | 99.9% | 0% | 16% | 20% |
| Clc1cc(Cl)cc(Nc2ccnc(Nc3cc(Cl)cc(Cl)c3)n2)c1 [GSK175726] | 9% | 10% | 0% | 19% | 0% | 14% | 21% | 19% | 2% | 0% |
| Cl.c1ccc(-c2n[nH]cc2-c2ccnc(-c3ccc(CN4CCOCC4)cc3)c2)nc1 [GW776245] | 14% | 0% | 0% | 11% | 6% | 0% | 0% | 21% | 19% | 0% |
| Cl.O=C(Nc1cccc(-c2nn3ncccc3c2-c2ccnc(Nc3cccnc3)n2)c1)c1c(F)cccc1F [GSK312879] | 0% | 10% | 1% | 0% | 0% | 0% | 77% | 28% | 22% | 9% |
| Nc1ncnc2[nH]c(-c3ccccc3)nc12 [AH5015] | 0% | 0% | 3% | 0% | 0% | 9% | 42% | 21% | 6% | 11% |
| O=C(O)COc1ncnc2cc(-c3ccc4[nH]ncc4c3)sc12 | 0% | 7% | 17% | 0% | 0% | 45% | 31% | 0% | 0% | 12% |
| Cc1c(Cn2ccn3c(=O)cc(N4CCOCC4)nc23)cccc1C(F)(F)F [GSK2289044] | 4% | 27% | 2% | 0% | 8% | 0% | 21% | 17% | 17% | 13% |
| COc1cc2ncn(-c3cc(OCC4CCCO4)c(C(N)=O)s3)c2cc1OC (centres unmarked) [GSK204607] | 0% | 12% | 0% | 0% | 0% | 0% | 32% | 0% | 1% | 24% |
| O=c1cc(N2CCOCC2)nc2n(Cc3cccc(Cl)c3Cl)ccn12 [GSK2286295] | 0% | 22% | 6% | 15% | 13% | 0% | 37% | 0% | 23% | 2% |
| C[C@@H]1CCCCN1c1cc(-c2ccc3c(N)n[nH]c3c2)nc(N)n1 [GSK2258759] | 0% | 0% | 5% | 0% | 0% | 0% | 6% |  | 3% | 17% |
| COc1ccc2nc(-c3cccc(C)n3)nc(Nc3ccncc3)c2c1 [GSK204919] | 0% | 1% | 5% | 0% | 36% | 0% | 25% | 12% | 0% | 14% |
| Cc1ccc(C(=O)Nc2ccc(Nc3ccnc4cc(-c5ccccn5)ccc34)cc2O)cc1.Cl [GW440146] | 8% | 0% | 0% | 0% | 24% | 54% | 86% | 0% | 26% | 18% |
| COC(=O)c1c(-c2ccccc2)c2cc(OC)ccc2c(=O)n1Cc1ccccc1 | 3% | 5% | 0% | 4% | 9% | 70% | 99.5% | 0% | 10% | 6% |
| COc1ccc(C2=C(Nc3cccc(C(=O)O)c3)C(=O)NC2=O)cc1 [SB-390765] | 0% | 0% | 1% | 8% | 0% | 30% | 0% | 21% | 24% | 6% |
| COc1cc2ncnc(Nc3ccc4nc(-c5ccccc5)[nH]c4c3)c2cc1OC.Cl [GW282450] | 11% | 12% | 0% | 0% | 1% | 0% | 28% | 0% | 8% | 19% |
| Cc1cc(N2Cc3ccccc3C2)nc(Nc2ccc(S(=O)(=O)N3CCOCC3)cc2)n1.Cl [GSK1669917] | 0% | 0% | 0% | 0% | 0% | 0% | 2% | 0% | 0% | 23% |
| Cc1csc(-c2nc(Nc3ccncc3)c3ccccc3n2)n1 [GW869640] | 0% | 8% | 20% | 0% | 12% | 36% | 0% | 0% | 21% | 5% |

| Compound | %Inh (PAK6) | %Inh (PAK7) | %Inh (PCTK1) | %Inh (PCTK2) | %Inh (PCTK3) | %Inh (PDGFRA) | %Inh (PDGFRB) | %Inh (PDPK1) | %Inh (PFTAIRE2) | %Inh (PFTK1) |
| --- | --- | --- | --- | --- | --- | --- | --- | --- | --- | --- |
| Cc1ccc(-c2cc(-c3c[nH]nc3-c3ccccn3)ccn2)cc1 [GW684088] | 9% | 19% | 0% | 19% | 40% | 7% | 22% | 0% | 0% | 32% |
| Cn1ccc2ncnc(Oc3ccc(NC(=O)Nc4ccccc4)cc3)c21 | 0% | 0% | 1% | 4% | 1% | 97.6% | 100% | 0% | 0% | 0% |
| COc1cccc(NC(=O)NC2CCN(c3ccnc(Nc4ccc(F)cc4)n3)C2)c1 (centres unmarked) [GSK1379721] | 0% | 10% | 1% | 14% | 19% | 9% | 42% | 0% | 28% | 0% |
| CCn1c(-c2ccccn2)nc2cnccc21 [SB-736398] | 0% | 0% | 3% | 0% | 17% | 0% | 0% | 97% | 0% | 16% |
| COc1cc2nccc(Nc3ccc(NC(=O)c4ccc(C)cc4)c(O)c3)c2cc1OC.Cl [GW440132] | 0% | 0% | 4% | 0% | 19% | 12% | 69% | 0% | 26% | 85% |
| Fc1cc(Cl)ccc1Nc1ccnc2cc(I)ccc12 [GW551191] | 0% | 0% | 4% | 0% | 0% | 9% | 88% | 0% | 9% | 4% |
| Cc1c(O)cccc1Nc1ccnc2ccc(C(F)(F)F)cc12.Cl [GW466413] | 0% | 0% | 0% | 0% | 0% | 0% | 5% | 0% | 0% | 0% |
| Cc1cccc(-c2nc(Nc3ccc4[nH]ncc4c3)c3ccccc3n2)n1 [GW857175] | 4% | 0% | 23% | 2% | 15% | 19% | 0% | 39% | 0% | 9% |
| COc1ccccc1-c1ccc2c(NC(=O)C3CC3)n[nH]c2n1 [SB-711239] | 54% | 4% | 1% | 0% | 27% | 0% | 0% | 13% | 9% | 2% |
| Fc1cccc(COc2nnc(-c3ccc4c(c3)CCO4)o2)c1 | 38% | 17% | 8% | 6% | 0% | 28% | 0% | 0% | 7% | 2% |
| Cc1ccc(NC(=O)Nc2cc(C(C)(C)C)nn2-c2ccccc2)cc1 [GSK1014915] | 0% | 0% | 6% | 0% | 27% | 36% | 98.9% | 0% | 10% | 9% |
| Cc1cccc(-c2cc(Nc3ccncc3)c3ccccc3n2)n1 [GSK223675] | 0% | 0% | 13% | 7% | 0% | 2% | 23% | 0% | 27% | 16% |
| COc1ccc(Nc2nccc(-c3cccc(NC(=O)c4cc5cc(F)ccc5[nH]4)c3)n2)cc1 [GSK1229782] | 11% | 51% | 1% | 18% | 7% | 33% | 61% | 21% | 30% | 24% |
| Cn1cncc1-c1ccc2ncnc(Nc3ccc(OCc4ccccc4)cc3)c2c1 [GW320571] | 0% | 0% | 0% | 0% | 7% | 0% | 9% | 9% | 20% | 0% |
| COc1ccc(Nc2nccc(NCCNC(=O)Nc3ccccc3F)n2)cc1 [GSK1379901] | 0% | 0% | 4% | 0% | 0% | 0% | 70% | 0% | 3% | 26% |
| O=C1NC(=O)C(N2CCc3ccccc32)=C1c1ccccc1Cl [SB-373598] | 55% | 0% | 3% | 1% | 17% | 0% | 4% | 32% | 9% | 0% |
| Cc1cccc(-c2nc(-c3ccc(S(C)(=O)=O)cc3)sc2-c2ccnc(NCCc3ccccc3)c2)c1 | 5% | 5% | 15% | 3% | 0% | 89% | 100% | 17% | 5% | 0% |
| CS(=O)(=O)c1ccc(-c2c(-c3ncn[nH]3)sc(N3CCOCC3)c2C#N)cc1 | 12% | 0% | 0% | 3% | 14% | 6% | 20% | 0% | 0% | 13% |

— paper PMC5540273 (PLoS ONE, 2017)
